An excerpt weighted towards active compounds, which were near 7.2% of everything screened.
RE007 growth inh – less growth of the S. pombe RE007 Vpr strain. 360,000 compounds, 0.21% hits. Potency, µM (titrated, usually from 92.2 µM), most hits filed as inhibitors. S. pombe RE007 Vpr strain, BacTiter-Glo ATP luminescence, 24 h; active = well fitted falling curve with a large enough effect; inconclusive = small, poorly fitted or top-dose-only effect; inactive = no such curve, though single readings can be large or run the other way; note: nearly all actives have a fitted effect of over 50% in size
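Fission yeast strain RE007, carrying one chromosomally integrated HIV-1 vpr copy, was seeded at OD 0.01 in PMG+AL medium with 23 nL pinned compound. After 24 h at 30 °C and 99% humidity, viability was read by BacTiter-Glo luminescence.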
HCV inh – HCV inhibition; Huh7.5.1 HCVcc-Cre infection, luciferase reporter, 44 h; Potency, µM (top dose mostly 41.8 µM), hits mostly inhibitors; 340,000 compounds, 3.4% hits; AID 651820
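Infectious HCV cell culture screen: compound-treated cells (1,000/well, pre-plated 4 h) are infected with HCVcc-Cre at roughly 0.5 moi and grown 44 h. Infection is quantified by luciferase signal after 15 min substrate incubation at room temperature.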
FMDV antiviral – antivirals against foot and mouth disease virus; FMDV antiviral cell-based qHTS; Potency, µM (titrated, usually from 57.9 µM), most hits filed as inhibitors; 410,000 compounds, 1.2% hits; AID 1159524; calls by dose curve; tested in HEK293T cells; note: read-out not given here; nearly all actives have a fitted effect of over 45% in size
LASV entry inh – inhibitors of Lassa virus binding or cell entry; Lassa virus pseudotype entry inhibition, cell reporter; Potency, µM (highest dose often 37.9 µM), usual class: inhibitors; 300,000 compounds, 1.2% hits; calls by dose curve; tested in HEK293 cells; note: nearly all actives have a fitted effect of over 50% in size
Sm TGR inh – S. mansoni TGR enzyme inhibition; Q962Y6; purified TGR, DTNB reduction, TNB absorbance 405 nm; Potency, µM (doses to about 114 µM), hits mostly inhibitors; 360,000 compounds, 3% hits; note: nearly all actives have a fitted effect of over 60% in size
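First, TGR (20 nM dispensed) and NADPH were mixed with compound. Second, a 15 min room-temperature incubation followed. Third, further NADPH and then DTNB were added to start the reaction. Finally, TNB absorbance was monitored kinetically.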
MARV entry inh – inhibitors of Marburg virus binding or cell entry; Marburg virus pseudotyped entry inhibition, cell reporter; Potency, µM (series often up to 37.8 µM), hits mostly inhibitors; 300,000 compounds, 1.8% hits; AID 540276; calls by dose curve; tested in HEK293 cells
Each line names hits and unclear results; the compound was inactive in the other large screens. Unless noted, calls come from the whole dose curve; as a rule, active = well fitted curve in the direction sought with a large enough effect; inconclusive = small, poorly fitted or top-dose-only effect, or another doubt; inactive = no such curve, though single readings can be large; an effect the other way counts as inactive or inconclusive.

N#C/C(=N\Nc1ccc([N+](=O)[O-])cc1)C(N)=S	HCV inh 10µM, LASV entry inh inconclusive, MARV entry inh inconclusive
O=C(N[C@@H](Cc1ccccc1)C(=O)O)c1ccncc1	none (no result: LASV entry inh, MARV entry inh)
O=C(COC(=O)c1cc(S(=O)(=O)N2CCOCC2)ccc1F)c1ccccc1	none (no result: LASV entry inh, Sm TGR inh, MARV entry inh)
CSc1nn(Cc2cccc(Cl)c2)c(N(C(C)=O)C(C)=O)c1S(=O)(=O)c1ccccc1	LASV entry inh inconclusive (no result: RE007 growth inh, HCV inh)
N[C@@H](CSS(=O)(=O)O)C(=O)O	none (no result: RE007 growth inh, HCV inh, LASV entry inh, Sm TGR inh, MARV entry inh)
COc1cc(C)c(CN2C[C@H](Sc3nc4ccccc4[nH]3)C[C@H]2C(=O)N(C)C)cc1C	none (no result: RE007 growth inh, HCV inh, LASV entry inh, Sm TGR inh, MARV entry inh)
O=c1[nH]c(=O)n(-c2cccc(Cl)c2)c(O)c1/C=N/c1ccccn1	Sm TGR inh 79µM, MARV entry inh inconclusive
COc1ccccc1NC(=O)N1CCc2[nH]c3ccc(F)cc3c2C1	HCV inh 10µM, FMDV antiviral inconclusive
O=S(=O)(c1c(F)cccc1F)N1CCN(Cc2c(O)ccc3ccccc23)CC1	FMDV antiviral inconclusive, Sm TGR inh 2.2µM (no result: LASV entry inh, MARV entry inh)
Cc1ccc(/C=C/c2nnc(-c3cccs3)o2)cc1	LASV entry inh 10.3µM, MARV entry inh 11.6µM (no result: FMDV antiviral)
COc1ccc(/C=C/C(=O)c2cc(F)ccc2OC(=O)c2ccc(OC)c(OC)c2)cc1OC	FMDV antiviral inconclusive, LASV entry inh inconclusive, MARV entry inh inconclusive
Clc1ccc(CN2CCC(c3nc4ccc(Cl)cc4[nH]3)CC2)cc1	HCV inh inconclusive, FMDV antiviral inconclusive, LASV entry inh inconclusive, MARV entry inh 11.2µM
O=C(NCC1CCC2(CCN(Cc3ccc4ncccc4c3)CC2)O1)C1CCCO1 (configuration not stated)	none (no result: RE007 growth inh, HCV inh, LASV entry inh, Sm TGR inh, MARV entry inh)
C[C@@H]1COc2cc(F)ccc2S(=O)(=O)N1	none (no result: RE007 growth inh, HCV inh, FMDV antiviral, Sm TGR inh, MARV entry inh)
O=C(Nc1ccc(S(=O)(=O)N2CCOCC2)cc1)c1ccc([N+](=O)[O-])o1	RE007 growth inh inconclusive, Sm TGR inh 28µM, MARV entry inh inconclusive
CCC(C)NCC(O)(c1ccc(Cl)cc1)c1ccc(Cl)cc1 (configuration not stated)	MARV entry inh inconclusive
CC(=O)N(CCC(c1ccco1)C(C)C)Cc1ccc(Cl)cc1 (configuration not stated)	LASV entry inh 10µM, Sm TGR inh 20µM
Cc1ccc(C(C)C)cc1OCC(=O)N/N=C/c1ccc2c(c1)OCCO2	FMDV antiviral inconclusive, LASV entry inh 1.1µM, MARV entry inh inconclusive
O=C(Nc1ccc(C(F)(F)F)cc1)c1cccn(Cc2ccc3c(c2)OC(F)(F)O3)c1=O	HCV inh 10µM, FMDV antiviral inconclusive, MARV entry inh inconclusive
CCOC(=O)C1(CC2CC2)CCN(Cc2cn(C)c3ccccc23)CC1	HCV inh 10µM, LASV entry inh inconclusive, MARV entry inh inconclusive
O=C(NCCSc1ccc(Cl)cc1)c1ccc(CN2CCOCC2)cc1	HCV inh inconclusive, FMDV antiviral inconclusive, MARV entry inh inconclusive
COc1ccc(CNc2cccc3[nH]c(C(F)(F)F)nc23)cc1	HCV inh 3.16µM, Sm TGR inh 31.6µM
CC(C)c1nc(SCC(=O)N2CCN(c3ccccc3)CC2)c2c(=O)n(C)c(=O)n(C)c2n1	FMDV antiviral 20µM (no result: LASV entry inh, MARV entry inh)
CC(=O)c1cccc(NC(=O)COC(=O)c2ccc(S(C)(=O)=O)c([N+](=O)[O-])c2)c1	HCV inh 5µM, FMDV antiviral inconclusive, Sm TGR inh 3.2µM (no result: LASV entry inh, MARV entry inh)
CCc1ccccc1NC(=O)CNC(=O)c1n[nH]c(=O)c2ccccc12	FMDV antiviral 25µM (no result: LASV entry inh, MARV entry inh)
CCOc1ccc2nc(/N=C/c3c(C)[nH]n(-c4ccc(C)cc4)c3=O)sc2c1	RE007 growth inh 13µM, HCV inh inconclusive
CC1CC(C)CN(c2oc(-c3ccccc3F)nc2C#N)C1 (configuration not stated)	HCV inh inconclusive, MARV entry inh inconclusive
Cc1cc(C)cc(NS(=O)(=O)c2ccc(NC(=S)NC(=O)c3cccs3)cc2)c1	HCV inh inconclusive, LASV entry inh 14µM, MARV entry inh 12µM
Cc1ccccc1NC(=O)COC(=O)c1ccc(S(C)(=O)=O)c([N+](=O)[O-])c1	HCV inh inconclusive, FMDV antiviral 32µM, LASV entry inh 21µM, Sm TGR inh 1.4µM, MARV entry inh 9.2µM
O=C(Cc1cccs1)Nc1nc(-c2ccc(F)cc2F)cs1	HCV inh 11µM, LASV entry inh 1.6µM, MARV entry inh inconclusive
CCOC(=O)Nc1cccc2ccccc12	none
CC(=O)c1c(C)oc2c1C(=O)c1ccccc1C2=O	RE007 growth inh inconclusive, HCV inh 8.9µM, FMDV antiviral inconclusive
CN(C)S(=O)(=O)c1cccc(C(=O)NC2CCCc3ccccc32)c1 (configuration not stated)	none
O=C(Cc1cccs1)Nc1nc2c(ccc3ccccc32)s1	HCV inh inconclusive, LASV entry inh 7.9µM, MARV entry inh inconclusive
COc1cc(C2OCC3C(c4ccc(OC5OC(CO)C(O)C(O)C5O)c(OC)c4)OCC23)ccc1O (configuration not stated)	Sm TGR inh 35µM (no result: LASV entry inh, MARV entry inh)
COc1ccc2cc(CNCCOCCOCCNCc3ccc4cc(OC)ccc4c3)ccc2c1	HCV inh 4µM, FMDV antiviral 40µM, LASV entry inh inconclusive, MARV entry inh inconclusive (no result: Sm TGR inh)
Fc1ccc(C2CCNCC2COc2ccc3c(c2)OCO3)cc1 (configuration not stated)	HCV inh 14.1µM, LASV entry inh inconclusive, Sm TGR inh inconclusive, MARV entry inh inconclusive
O=C1C=C(c2cccs2)C[C@H](c2ccccc2)[C@H]1n1nnc([N+](=O)[O-])n1	HCV inh inconclusive, LASV entry inh inconclusive, MARV entry inh 1.3µM
COc1ccccc1-c1sc2cc3c(cc2c1C#CC1(O)CCCCC1)OCO3	HCV inh inconclusive (no result: LASV entry inh, MARV entry inh)
CCC1CN(C(=O)NCc2ccccc2)c2ccccc2O1 (configuration not stated)	HCV inh inconclusive, MARV entry inh inconclusive
Cc1cc(C)nc(/N=C(\N)Nc2ccc(OCCC(C)C)cc2)n1	HCV inh 10µM, FMDV antiviral 8.9µM, MARV entry inh inconclusive
C=C1C2CC[C@]3(CCC4[C@@]5(C)CCC[C@@]4(CN(CCO)C5)[C@@H]3C2)[C@@H]1O (some centres not stated)	none (no result: RE007 growth inh, HCV inh, LASV entry inh, Sm TGR inh, MARV entry inh)
COc1cccc(Nc2nc(-c3cccs3)nc3ccccc23)c1	HCV inh inconclusive, LASV entry inh inconclusive, MARV entry inh inconclusive
O=C(C1=C[C@@H](c2ccccc2)C[C@@H](OCc2ccc(CO)cc2)O1)N1CCN(Cc2ccc3c(c2)OCO3)CC1	HCV inh 11µM (no result: LASV entry inh, MARV entry inh)
O=C(OCc1ccc(C(=O)c2ccccc2)cc1)c1cccc(-c2nnc(-c3ccccc3)o2)c1	HCV inh 14µM, LASV entry inh inconclusive, MARV entry inh inconclusive
COc1cc(C(=O)CC2(O)C(=O)N(Cc3ccccc3Cl)c3ccccc32)cc(OC)c1OC (configuration not stated)	LASV entry inh inconclusive (no result: RE007 growth inh, HCV inh)
COc1ccc(C(CNC(=O)c2cc3ccccc3o2)N2CCCC2)cc1 (configuration not stated)	none (no result: LASV entry inh, MARV entry inh)
Cc1ccc2cccc(NC(=O)c3cccc4c(Br)cccc34)c2n1	MARV entry inh inconclusive (no result: RE007 growth inh, HCV inh)
